Data published in PubChem BioAssay (EPA / NIEHS).
Activity calls are given as the source filed them. How the source made its calls: active means hit-call score of the fitted dose curve at least 0.9, where 1 is the maximum; inactive means score below 0.9.

Experiments:
[1] = ATG_GRE_CIS: Attagene CIS-FACTORIAL HepG2 Assay for human Glucocorticoid Response Elements (GRE) (AID 2282947); details: HepG2 GRE cis-reporter, Attagene multiplex mRNA; actives raise or lower the signal
Procedure, shortened: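 HepG2 cells transiently transfected with multiple cis-promoter reporter units measure endogenous TF activity; 24 h compound exposure. Reporter mRNA quantified by RT-PCR, FAM labelling, HpaI digestion and capillary electrophoresis; bidirectional fit vs DMSO baseline.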

[2] = ATG_ISRE_CIS: Attagene CIS-FACTORIAL HepG2 Assay for human Interferon Regulatory Factor 1 (IRF1) binding to an Interferon-Stimulated Response Element (ISRE) (AID 2282948); details: HepG2 ISRE cis-reporter (Attagene), mRNA transcription readout; actives raise or lower the signal
Procedure, shortened: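 Transiently transfected HepG2 cells carrying cis-element reporter units, dosed 24 hours. Reporter mRNA quantified by RT-PCR, fluorescent primer extension, HpaI digestion and capillary electrophoresis. Bidirectional fitting relative to DMSO.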

[3] = ATG_M_32_CIS: Attagene CIS-FACTORIAL HepG2 Assay for M32 Transcription Factor (Internal Marker) (AID 2282949); details: HepG2 Attagene cis-factorial M32 reporter, mRNA; actives raise or lower the signal;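 further: background control marker of the multiplexed CIS panel rather than a real target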
Procedure, shortened: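 Internal background marker read-out: RT-PCR/capillary electrophoresis fluorescence of reporter transcripts from transiently transfected HepG2 cells after 24 h chemical exposure. Activity fitted bidirectionally relative to DMSO negative control.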

[4] = ATG_M_06_CIS: Attagene CIS-FACTORIAL HepG2 Assay for M06 Transcription Factor (Internal Marker) (AID 2282950); details: HepG2 Attagene CIS-FACTORIAL M06 internal marker reporter; actives raise or lower the signal
Procedure, shortened: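 Serves as a background control readout. Transfected HepG2 exposed to compounds for 24 h, then reporter transcripts quantified by fluorescent RT-PCR and capillary electrophoresis. Both directions fitted against DMSO baseline.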

[5] = biological target: Hypoxia-inducible factor 1-alpha (Homo sapiens) (UniProt Q16665); assay: ATG_HIF1a_CIS: Attagene CIS-FACTORIAL HepG2 Assay for human Hypoxia Inducible Factor 1 (HIF1A) (AID 2282951); details: HepG2 Attagene cis-factorial HIF1a reporter transcription; actives raise or lower the signal
Procedure, shortened: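 Fluorescence intensity of capillary-separated, 6-FAM-labelled reporter amplicons gives mRNA induction in HepG2 cells carrying transfected cis-promoter reporter units; cells exposed 24 h, responses fitted up or down from DMSO.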

[6] = biological target: Heat shock factor protein 1 (Homo sapiens) (UniProt Q00613); assay: ATG_HSE_CIS: Attagene CIS-FACTORIAL HepG2 Assay for human Heat Shock Transcription Factor 1 (HSE) (AID 2282953); details: HepG2 HSE cis-reporter, Attagene RNA transcription; actives raise or lower the signal
Procedure, shortened: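 Endogenous transcription factor activity in transiently transfected HepG2, read as reporter mRNA by RT-PCR with fluorescent capillary electrophoresis after 24 h. Gain or loss of signal fitted versus DMSO baseline.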

[7] = ATG_MRE_CIS: Attagene CIS-FACTORIAL HepG2 Assay for human Metal Responsive Element (MRE) (AID 2282954); details: HepG2 MRE cis-reporter transcription, Attagene multiplex; actives raise or lower the signal
Procedure, shortened: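 HepG2 cells transiently transfected with multiple cis-element reporter units measure endogenous MTF1-driven transcription. After 24 h compound exposure, reporter mRNA is quantified by RT-PCR with 6-FAM labelling, HpaI digestion and capillary electrophoresis; bidirectional fits versus DMSO.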

[8] = biological target: Paired box protein Pax-6 (Homo sapiens) (UniProt P26367); assay: ATG_Pax6_CIS: Attagene CIS-FACTORIAL HepG2 Assay for human Paired Box 6 (PAX6) (AID 2282956); details: HepG2 CIS-FACTORIAL PAX6 reporter transcription, RNA readout; actives raise or lower the signal
Procedure, shortened: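 HepG2 cells transiently transfected with cis-promoter-driven multiplexed reporter units sensing endogenous transcription factor activity; 24 h chemical exposure. Reporter mRNA quantified by RT-PCR, 6-FAM labelling, HpaI digestion and capillary electrophoresis; bidirectional fit versus DMSO baseline.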

[9] = ATG_PXRE_CIS: Attagene CIS-FACTORIAL HepG2 Assay for human Pregnane X Receptor Element (PXRE) (AID 2282957); details: HepG2 Attagene CIS-FACTORIAL PXRE reporter, mRNA; actives raise or lower the signal
Procedure, shortened: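 Transiently transfected HepG2 cells were dosed and incubated for 24 h. RNA was then isolated, DNase-treated, reverse-transcribed and reporter sequences amplified. Labeled, HpaI-digested fragments were quantified by capillary electrophoresis against DMSO.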

[10] = ATG_RORE_CIS: Attagene CIS-FACTORIAL HepG2 Assay for human RAR-related Orphan Receptor Element (RORE) (AID 2282959); details: HepG2 Attagene cis-factorial RORE reporter, mRNA; actives raise or lower the signal
Procedure, shortened: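 Endogenous factor activity at a cis response element is read as reporter transcript levels in HepG2 cells, 24 h post-dose. Transcripts are quantified by RT-PCR with capillary electrophoresis, and data fitted in both directions against DMSO.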

[11] = ATG_Sox_CIS: Attagene CIS-FACTORIAL HepG2 Assay for human SRY-box transcription factor (SOX) (AID 2282960); details: HepG2 Attagene cis-factorial SOX reporter, mRNA; actives raise or lower the signal
Procedure, shortened: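 Measures mRNA induction of a SOX1-associated reporter in HepG2 after 24 h dosing. Fluorescently labelled RT-PCR fragments are separated by capillary electrophoresis, and gain or loss relative to DMSO control is fitted.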

[12] = biological target: Transcription factor Sp1 (Homo sapiens) (UniProt P08047); assay: ATG_Sp1_CIS: Attagene CIS-FACTORIAL HepG2 Assay for human Specificity Protein 1 (Sp1) (AID 2282961); details: HepG2 Sp1 cis-reporter transcription, actives raise or lower the signal
Procedure, shortened: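 Cells: HepG2, transiently transfected with cis-regulated multiplexed reporters. Exposure: 24 h. Detection: reporter transcripts amplified, fluorescently labeled, restriction-digested and sized by capillary electrophoresis. Analysis: bidirectional fit relative to DMSO.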

[13] = ATG_SREBP_CIS: Attagene CIS-FACTORIAL HepG2 Assay for human Sterol Regulatory Element Binding (SREBP) (AID 2282962); details: HepG2 Attagene cis-factorial SREBP reporter, mRNA; actives raise or lower the signal
Procedure, shortened: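 HepG2 cells transiently transfected with multiplexed cis-promoter reporter units sensing endogenous transcription factors; reporter mRNA measured 24 h after dosing by RT-PCR, 6-FAM labeling, HpaI digestion and capillary electrophoresis. Bidirectional fit versus DMSO.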

[14] = biological target: Signal transducer and activator of transcription 3 (Homo sapiens) (UniProt P40763); assay: ATG_STAT3_CIS: Attagene CIS-FACTORIAL HepG2 Assay for human Signal Transducer and Activator of Transcription 3 (STAT3) (AID 2282963); details: HepG2, Attagene cis-factorial STAT3 reporter transcription; actives raise or lower the signal
Procedure, shortened: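 HepG2 cells transiently transfected with cis-element-driven multiple reporter transcription units; after 24 h chemical exposure, reporter mRNA measured by RT-PCR, 6-FAM primer-extension labelling, HpaI digestion and capillary electrophoresis. Bidirectional fitting versus DMSO baseline.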

[15] = ATG_TA_CIS: Attagene CIS-FACTORIAL HepG2 Assay for human TA Basal Promoter (AID 2282964); details: HepG2 Attagene CIS-factorial TA basal promoter reporter; actives raise or lower the signal
Procedure, shortened: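 Background-control readout: TA basal promoter reporter mRNA, fitted in both directions relative to DMSO. Measured by RT-PCR and capillary electrophoresis 24 hours after treating HepG2 human liver cells transiently carrying multiplexed cis-regulated reporter constructs.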

[16] = ATG_TCF_b_cat_CIS: Attagene CIS-FACTORIAL HepG2 Assay for human T-Cell-Factor with beta-catenin (TCF/b-cat) (AID 2282965); details: HepG2 TCF/beta-catenin cis-reporter transcription, actives raise or lower the signal
Procedure, shortened: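 In this cis-format system, transfected HepG2 cells report endogenous transcription factor activity. Readout after 24 h exposure is reporter transcript abundance from RT-PCR and capillary electrophoresis, analysed for gain or loss of signal versus DMSO.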

[17] = ATG_TAL_CIS: Attagene CIS-FACTORIAL HepG2 Assay for human TAL Basal Promoter (AID 2282966); details: HepG2 Attagene cis-factorial TAL promoter reporter; actives raise or lower the signal;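 further: background control endpoint measuring basal TAL promoter reporter mRNA not a specific factor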
Procedure, shortened: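 Readout: reporter mRNA, fluorescence by CE. System: HepG2, transient multi-reporter transfection, endogenous TF activity. Exposure: 24 h. Analysis: bidirectional, DMSO-normalized; background control.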

[18] = ATG_PBREM_CIS: Attagene CIS-FACTORIAL HepG2 Assay for human Phenobarbital-responsive Enhancer Module (PBREM) (AID 2282955); details: HepG2 PBREM cis-reporter, Attagene multiplexed transcription; actives raise or lower the signal
Procedure, shortened: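 Cells were transfected with cis-element reporter units and treated for 24 h, after which RNA was extracted and reporter transcripts measured by RT-PCR and capillary electrophoresis.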

[19] = ATG_PPRE_CIS: Attagene CIS-FACTORIAL HepG2 Assay for human Peroxisome Proliferator-activated Response Element (PPRE) (AID 2282958); details: HepG2 PPRE cis-element reporter, Attagene transcription factor profiling; actives raise or lower the signal
Procedure, shortened: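 In this cell-based multiplex, a PPRE cis element drives a reporter sequence in transiently transfected HepG2 cells. Following 24 h treatment, labeled cDNA amplicons are sized and quantified by capillary electrophoresis, with DMSO defining baseline.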

[20] = biological target: Hepatocyte nuclear factor 6 (Homo sapiens) (UniProt Q9UBC0); assay: ATG_HNF6_CIS: Attagene CIS-FACTORIAL HepG2 Assay for human Hepatocyte Nuclear Factor 6 (HNF6) (AID 2282952); details: HepG2 Attagene cis-factorial HNF6 reporter transcription; actives raise or lower the signal
Procedure, shortened: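 Reporter mRNA induction or loss in HepG2 after 24 h exposure; transient cis-MRTU transfection; fragments quantified by capillary electrophoresis; bidirectional analysis, DMSO as negative control.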

Chain of Signal transducer and activator of transcription 3 (Homo sapiens) (P40763 whole entry, looked up): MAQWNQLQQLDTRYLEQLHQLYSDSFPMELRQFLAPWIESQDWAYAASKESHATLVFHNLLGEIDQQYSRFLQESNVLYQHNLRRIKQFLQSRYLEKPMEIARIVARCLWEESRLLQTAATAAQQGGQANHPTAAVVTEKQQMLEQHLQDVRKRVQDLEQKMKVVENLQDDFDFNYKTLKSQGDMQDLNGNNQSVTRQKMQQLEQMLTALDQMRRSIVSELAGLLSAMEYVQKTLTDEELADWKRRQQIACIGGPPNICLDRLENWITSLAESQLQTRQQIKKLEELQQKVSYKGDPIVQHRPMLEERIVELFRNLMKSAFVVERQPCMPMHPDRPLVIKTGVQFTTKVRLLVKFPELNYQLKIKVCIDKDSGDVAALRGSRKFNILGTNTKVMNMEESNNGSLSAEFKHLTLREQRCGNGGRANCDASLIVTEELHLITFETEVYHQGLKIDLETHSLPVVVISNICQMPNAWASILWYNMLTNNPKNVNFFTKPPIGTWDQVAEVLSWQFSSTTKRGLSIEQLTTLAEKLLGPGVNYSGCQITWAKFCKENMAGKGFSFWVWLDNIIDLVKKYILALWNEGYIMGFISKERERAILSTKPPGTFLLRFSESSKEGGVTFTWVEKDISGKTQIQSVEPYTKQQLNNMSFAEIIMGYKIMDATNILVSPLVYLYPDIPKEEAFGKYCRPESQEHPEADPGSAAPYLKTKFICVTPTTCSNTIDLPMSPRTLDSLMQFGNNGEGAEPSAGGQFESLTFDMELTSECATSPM
Chain of Heat shock factor protein 1 (Homo sapiens) (Q00613 whole entry, looked up): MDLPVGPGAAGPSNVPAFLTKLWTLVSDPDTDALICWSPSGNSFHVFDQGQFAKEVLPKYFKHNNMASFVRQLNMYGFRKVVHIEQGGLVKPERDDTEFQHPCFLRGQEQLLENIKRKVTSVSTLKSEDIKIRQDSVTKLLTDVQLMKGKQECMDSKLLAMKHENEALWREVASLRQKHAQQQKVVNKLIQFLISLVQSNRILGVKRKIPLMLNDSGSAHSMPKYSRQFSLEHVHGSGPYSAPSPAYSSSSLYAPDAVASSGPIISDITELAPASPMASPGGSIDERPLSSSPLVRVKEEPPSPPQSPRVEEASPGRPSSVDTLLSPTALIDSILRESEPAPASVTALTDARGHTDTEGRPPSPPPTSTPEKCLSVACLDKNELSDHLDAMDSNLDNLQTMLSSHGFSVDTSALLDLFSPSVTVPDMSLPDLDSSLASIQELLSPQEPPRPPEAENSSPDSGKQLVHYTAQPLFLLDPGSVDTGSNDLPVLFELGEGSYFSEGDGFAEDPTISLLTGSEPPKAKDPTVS
Chain of Hypoxia-inducible factor 1-alpha (Homo sapiens) (Q16665 whole entry, looked up): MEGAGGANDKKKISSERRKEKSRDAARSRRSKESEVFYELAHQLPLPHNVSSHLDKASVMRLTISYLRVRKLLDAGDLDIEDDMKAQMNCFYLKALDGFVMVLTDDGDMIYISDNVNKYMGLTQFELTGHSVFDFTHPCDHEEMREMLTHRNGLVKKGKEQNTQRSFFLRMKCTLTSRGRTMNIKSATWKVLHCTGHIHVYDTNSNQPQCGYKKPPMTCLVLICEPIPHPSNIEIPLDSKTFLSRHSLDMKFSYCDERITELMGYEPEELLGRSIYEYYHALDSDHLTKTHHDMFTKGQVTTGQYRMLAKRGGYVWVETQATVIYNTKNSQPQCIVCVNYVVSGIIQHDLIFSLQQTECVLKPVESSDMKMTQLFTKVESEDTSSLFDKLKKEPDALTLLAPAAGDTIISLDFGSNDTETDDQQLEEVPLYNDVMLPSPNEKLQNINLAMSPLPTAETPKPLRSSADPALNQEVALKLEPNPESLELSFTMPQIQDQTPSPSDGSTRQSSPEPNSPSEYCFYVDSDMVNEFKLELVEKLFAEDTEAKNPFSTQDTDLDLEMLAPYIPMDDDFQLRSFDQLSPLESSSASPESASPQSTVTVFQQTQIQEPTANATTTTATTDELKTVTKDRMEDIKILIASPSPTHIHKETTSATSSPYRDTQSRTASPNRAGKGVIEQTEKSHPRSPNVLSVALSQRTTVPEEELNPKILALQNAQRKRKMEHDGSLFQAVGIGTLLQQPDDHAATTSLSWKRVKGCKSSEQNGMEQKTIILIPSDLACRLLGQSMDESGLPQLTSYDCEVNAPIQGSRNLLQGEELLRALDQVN
Chain of Paired box protein Pax-6 (Homo sapiens) (P26367 whole entry, looked up): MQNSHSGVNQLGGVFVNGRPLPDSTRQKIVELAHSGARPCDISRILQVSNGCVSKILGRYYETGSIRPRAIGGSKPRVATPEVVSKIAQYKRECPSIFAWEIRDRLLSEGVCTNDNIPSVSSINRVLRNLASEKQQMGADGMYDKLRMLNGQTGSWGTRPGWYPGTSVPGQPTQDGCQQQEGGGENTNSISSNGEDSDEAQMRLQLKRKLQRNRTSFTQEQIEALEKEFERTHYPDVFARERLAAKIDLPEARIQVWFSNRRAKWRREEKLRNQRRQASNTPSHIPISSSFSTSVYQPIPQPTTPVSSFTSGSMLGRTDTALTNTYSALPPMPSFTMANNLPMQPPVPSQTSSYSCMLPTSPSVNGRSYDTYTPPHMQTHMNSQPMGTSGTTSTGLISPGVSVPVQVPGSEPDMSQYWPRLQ
Chain of Transcription factor Sp1 (Homo sapiens) (P08047 whole entry, looked up): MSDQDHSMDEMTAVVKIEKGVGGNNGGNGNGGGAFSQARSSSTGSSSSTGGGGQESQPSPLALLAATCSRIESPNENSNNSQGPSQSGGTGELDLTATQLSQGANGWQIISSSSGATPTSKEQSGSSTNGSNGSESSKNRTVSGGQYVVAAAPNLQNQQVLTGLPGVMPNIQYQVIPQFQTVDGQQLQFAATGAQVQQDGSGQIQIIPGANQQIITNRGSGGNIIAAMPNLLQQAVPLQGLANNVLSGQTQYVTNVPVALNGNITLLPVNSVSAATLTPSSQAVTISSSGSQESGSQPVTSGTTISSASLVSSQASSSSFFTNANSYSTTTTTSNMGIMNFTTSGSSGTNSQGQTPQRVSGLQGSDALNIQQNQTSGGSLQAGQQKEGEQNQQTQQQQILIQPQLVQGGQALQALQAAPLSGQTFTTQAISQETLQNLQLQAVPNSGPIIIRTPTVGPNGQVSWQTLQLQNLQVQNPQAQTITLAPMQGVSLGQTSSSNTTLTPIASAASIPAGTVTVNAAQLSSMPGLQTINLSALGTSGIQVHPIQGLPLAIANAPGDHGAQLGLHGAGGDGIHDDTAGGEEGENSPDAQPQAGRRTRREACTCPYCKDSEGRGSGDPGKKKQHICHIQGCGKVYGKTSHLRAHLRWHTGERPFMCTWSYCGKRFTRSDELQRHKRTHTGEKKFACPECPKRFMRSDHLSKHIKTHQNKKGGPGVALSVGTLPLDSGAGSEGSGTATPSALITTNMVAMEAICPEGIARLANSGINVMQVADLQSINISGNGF
Chain of Hepatocyte nuclear factor 6 (Homo sapiens) (Q9UBC0 whole entry, looked up, the tested form may be a part): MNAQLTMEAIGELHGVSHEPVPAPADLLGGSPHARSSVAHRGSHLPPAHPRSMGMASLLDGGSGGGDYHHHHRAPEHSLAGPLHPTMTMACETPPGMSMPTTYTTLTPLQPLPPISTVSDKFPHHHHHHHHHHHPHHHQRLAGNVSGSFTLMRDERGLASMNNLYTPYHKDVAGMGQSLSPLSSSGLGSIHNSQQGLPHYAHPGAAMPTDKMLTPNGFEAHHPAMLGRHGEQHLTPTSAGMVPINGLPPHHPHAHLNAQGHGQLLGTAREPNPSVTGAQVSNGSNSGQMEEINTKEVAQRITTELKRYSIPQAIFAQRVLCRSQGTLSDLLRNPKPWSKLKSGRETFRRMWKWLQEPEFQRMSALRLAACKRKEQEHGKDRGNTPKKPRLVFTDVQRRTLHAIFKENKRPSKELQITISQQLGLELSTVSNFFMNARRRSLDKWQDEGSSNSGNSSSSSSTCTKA

O=C(O)c1cc(Oc2ccc(C(F)(F)F)cc2Cl)ccc1[N+](=O)[O-]
outcome [1]: inactive
outcome [2]: inactive
outcome [3]: inactive
outcome [4]: inactive
outcome [5]: inactive
outcome [6]: inactive
outcome [7]: inactive
outcome [8]: inactive
AC50 [9]: 60 µM (active)
outcome [10]: inactive
outcome [11]: inactive
outcome [12]: inactive
outcome [13]: inactive
outcome [14]: inactive
outcome [15]: inactive
outcome [16]: inactive
outcome [17]: inactive

CCCSP(=O)(OCC)SCCC
outcome [1]: inactive
outcome [2]: inactive
outcome [3]: inactive
outcome [4]: inactive
outcome [5]: inactive
outcome [6]: inactive
outcome [7]: inactive
outcome [18]: inactive
outcome [8]: inactive
AC50 [9]: 15.2 µM (active)
outcome [10]: inactive
outcome [11]: inactive
outcome [12]: inactive
outcome [13]: inactive
outcome [14]: inactive
outcome [15]: inactive
outcome [16]: inactive
outcome [17]: inactive

CN(C)NC(=O)CCC(=O)O
outcome [2]: inactive
outcome [3]: inactive
outcome [4]: inactive
outcome [5]: inactive
outcome [6]: inactive
outcome [7]: inactive
outcome [18]: inactive
outcome [8]: inactive
outcome [9]: inactive
outcome [19]: inactive
outcome [10]: inactive
outcome [11]: inactive
outcome [12]: inactive
outcome [13]: inactive
outcome [14]: inactive
outcome [15]: inactive
outcome [16]: inactive
outcome [17]: inactive

COc1cccc(C(=O)NN(C(=O)c2cc(C)cc(C)c2)C(C)(C)C)c1C
outcome [2]: inactive
outcome [3]: inactive
outcome [4]: inactive
outcome [5]: inactive
outcome [6]: inactive
outcome [7]: inactive
AC50 [18]: 3.46 µM (active)
outcome [8]: inactive
AC50 [9]: 0.526 µM (active)
outcome [19]: inactive
outcome [10]: inactive
outcome [11]: inactive
outcome [12]: inactive
outcome [13]: inactive
outcome [14]: inactive
outcome [15]: inactive
outcome [16]: inactive
outcome [17]: inactive

CC(C)[C@H](C(=O)O[C@H](C#N)c1cccc(Oc2ccccc2)c1)c1ccc(Cl)cc1
outcome [2]: inactive
outcome [3]: inactive
outcome [4]: inactive
outcome [5]: inactive
outcome [20]: inactive
outcome [6]: inactive
outcome [7]: inactive
AC50 [18]: 9.24 µM (active)
outcome [8]: inactive
AC50 [9]: 1.04 µM (active)
outcome [19]: inactive
outcome [10]: inactive
outcome [11]: inactive
outcome [12]: inactive
outcome [13]: inactive
outcome [14]: inactive
outcome [15]: inactive
outcome [16]: inactive
outcome [17]: inactive

CC1(C(=O)Nc2ccc(O)c(Cl)c2Cl)CCCCC1
outcome [2]: inactive
outcome [3]: inactive
outcome [4]: inactive
outcome [5]: inactive
outcome [20]: inactive
outcome [6]: inactive
AC50 [7]: 50 µM (active)
AC50 [18]: 5.86 µM (active)
outcome [8]: inactive
AC50 [9]: 2.91 µM (active)
AC50 [19]: 36.3 µM (active)
AC50 [10]: 50 µM (active)
outcome [11]: inactive
outcome [12]: inactive
AC50 [13]: 23.1 µM (active)
outcome [14]: inactive
outcome [15]: inactive
outcome [16]: inactive
outcome [17]: inactive

CON=C(C(=O)OC)c1ccccc1CON=C(C)c1cccc(C(F)(F)F)c1
AC50 [2]: 12.6 µM (active)
outcome [3]: inactive
outcome [4]: inactive
outcome [5]: inactive
AC50 [6]: 24.1 µM (active)
AC50 [7]: 68.9 µM (active)
outcome [18]: inactive
outcome [8]: inactive
AC50 [9]: 32.1 µM (active)
outcome [19]: inactive
outcome [10]: inactive
outcome [11]: inactive
outcome [12]: inactive
outcome [13]: inactive
outcome [14]: inactive
outcome [15]: inactive
outcome [16]: inactive
AC50 [17]: 13 µM (active)

CNC(=O)ON=C(SC)C(=O)N(C)C
outcome [2]: inactive
outcome [3]: inactive
outcome [4]: inactive
outcome [5]: inactive
outcome [6]: inactive
outcome [7]: inactive
outcome [18]: inactive
outcome [8]: inactive
AC50 [9]: 29.3 µM (active)
outcome [19]: inactive
outcome [10]: inactive
outcome [11]: inactive
outcome [12]: inactive
AC50 [13]: 50 µM (active)
outcome [14]: inactive
outcome [15]: inactive
outcome [16]: inactive
outcome [17]: inactive

CCNc1nc(Cl)nc(NC(C)(C)C#N)n1
outcome [1]: inactive
outcome [2]: inactive
outcome [3]: inactive
outcome [4]: inactive
outcome [5]: inactive
outcome [7]: inactive
outcome [18]: inactive
outcome [8]: inactive
AC50 [9]: 29.2 µM (active)
outcome [19]: inactive
outcome [10]: inactive
outcome [11]: inactive
outcome [12]: inactive
outcome [13]: inactive
outcome [14]: inactive
outcome [15]: inactive
outcome [16]: inactive
outcome [17]: inactive
